# B2AR arrestin: recruits beta-arrestin to the human beta2-adrenergic receptor | Potency, µM (series often up to 46.1 µM), without a hit: at the top dose activation, hits mostly activators | P07550 | AID 492947 | 0.02% of 330,000 active | beta-arrestin recruitment to beta2AR, cell-based reporter;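 also: 0% = DMSO controls and full agonism = EC100 isoproterenol or metaproterenol; nearly all actives have a fitted effect of over 65% in size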
# Target sequence (P07550 whole entry, looked up): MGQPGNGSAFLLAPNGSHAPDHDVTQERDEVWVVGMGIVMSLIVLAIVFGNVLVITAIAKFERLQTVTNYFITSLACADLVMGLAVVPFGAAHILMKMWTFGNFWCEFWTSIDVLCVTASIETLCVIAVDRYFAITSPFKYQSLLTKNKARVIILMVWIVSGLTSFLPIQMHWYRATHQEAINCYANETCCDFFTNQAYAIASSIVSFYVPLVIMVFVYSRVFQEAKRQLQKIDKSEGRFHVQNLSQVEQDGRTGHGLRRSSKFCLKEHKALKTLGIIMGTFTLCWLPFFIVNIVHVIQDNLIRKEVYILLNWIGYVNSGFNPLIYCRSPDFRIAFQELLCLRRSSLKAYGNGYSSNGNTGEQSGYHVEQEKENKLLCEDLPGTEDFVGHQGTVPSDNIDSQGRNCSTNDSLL
# RORgamma inh: blocks mouse ROR gamma transcriptional activity; AID 2551; Drosophila S2 Gal4-RORgamma UAS-luciferase reporter, 20 h; Potency, µM (titrated, usually from 53.6 µM), for inactives: top-dose activity change, negative = inhibition, most hits filed as inhibitors; 5.4% of 310,000 active; also: nearly all actives have a fitted effect of over 60% in size
#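 Luciferase reporter read in Schneider cells carrying Gal4-RORγ (mouse) and UAS-Photinus luciferase; cells given compound 1 h before 700 uM copper sulfate induction, then incubated 20 h at ambient temperature.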
# NPSR antagonist: blocks cAMP signaling of the human neuropeptide S receptor. Q6W5P4. CHO-NPSR cells, cAMP TR-FRET, antagonist mode. Potency, µM (series often up to 38.3 µM), inactives show at the highest dose activity change, negative = inhibition, hits mostly inhibitors. 1% of 220,000 active; also: nearly all actives have a fitted effect of over 50% in size
# Gal4-VP16 FLuc: counter-screen for ROR gamma inhibitors: Gal4-VP16 reporter. 3.5% of 310,000 active. Potency, µM (top dose mostly 53.6 µM), for the others: top-dose activity, negative = inhibition, most hits filed as inhibitors. Drosophila S2 Gal4-VP16 UAS-luciferase, luminescence, 20 h;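 also: Gal4-VP16 expression switched on by copper sulfate through the metallothionein promoter; nearly all actives have a fitted effect of over 50% in size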
# Active calls of the source: *; ? = inconclusive; nt = no result shown; [ ] = dose if it differs, or a comment. In the library only some 5.7% were active in any assay of this set; here they are far more common. Calls follow the shape of the dose curve; as a rule, active = well fitted curve in the direction sought with a large enough effect; inconclusive = small, poorly fitted or top-dose-only effect, or another doubt; inactive = no such curve, though single readings can be large; an effect the other way counts as inactive or inconclusive. Unless noted, % is scaled to controls: 0 for no effect and ±100 for the full control effect; potency is read from the fitted curve at half-maximal effect.
SMILES,B2AR arrestin,RORgamma inh,NPSR antagonist,Gal4-VP16 FLuc
COc1cccc(C(=O)NC(=S)Nc2ccc3c4c(cccc24)CC3)c1,0%,3.5µM*,-13%[46.1 µM],11µM*
S=c1[nH]nc(-c2cccc(Cl)c2)n1/N=C/c1ccco1,0%,?,-16%,?
O=C(c1cnccn1)N1CCC2(CC1)CCN(c1cccc(-c3ccccc3)c1)CC2,nt,?,nt,-19%
CCN(CC)c1ccc(Nc2nc(N3CCOCC3)c3ccccc3n2)cc1,-1%,-42%,-6%[46.1 µM],11µM*
CC(=O)c1cc(C)oc1C,nt,-1%,nt,0%
CCc1ccc(/C=C/C(=O)c2cc(Br)ccc(=O)c2O)cc1,0%,?,-25%[46.1 µM],?
COc1ccc(-c2nc3cnc(Oc4cccc(Cl)c4)nc3n(C[C@H]3CCCO3)c2=O)cc1,nt,32%,nt,-5%
Cc1ccc(NC(=O)C2COc3ccccc3O2)c(C)c1 (stereo not given),0%,8%,nt,6%
Cc1ccc(C)c(C(=O)Nc2cc(C)nn2-c2nc(C)cc(C)n2)c1,0%,0.5µM*,-58%,?
Cc1c(Cl)cccc1NC(=S)NCc1ccccc1Cl,-1%,1.1µM*,-28%,1.6µM*
COC(=O)c1ccc(C(/C=C/[C@@H](C)C(=O)NCc2ccc(OC)c(O)c2)NC(=O)OCc2ccccc2)cc1 (stereo not given in full),nt,45%,nt,5%
COc1ccc(CNc2ccnc(-c3ccccc3CN(C)C)n2)c(OC)c1,nt,-13%,nt,5%
COCCCNC(=S)NNC(=O)c1ccccc1Br,0%,2.5µM*,9%,-15%
C/C(=N/Nc1nc(-c2ccccc2F)nc2ccccc12)c1ccccc1O,1%,3.2µM*,-18%,7.9µM*
Cc1cc(NC(=O)C(C)SCC(=O)N(C)CC(=O)Nc2ccc(Br)cc2C)no1 (stereo not given),0%,13µM*,nt,13µM*
COc1ccccc1/C=C\C=N\n1c(-c2ccc(Cl)cc2)n[nH]c1=S,0%,1.6µM*,-8%,?
CC(C)c1ccc(O)c(NC(=O)c2cccnc2)c1,0%,?,-6%[46.1 µM],7%
O=C(Nc1nc2n(n1)C(c1ccc(F)cc1)CC(c1ccccc1)N2)c1ccco1 (stereo not given),3%,3.2µM*,17%,7.1µM*
c1ccc(-c2nc3ccccn3c2NCc2ccc3c(c2)OCO3)cc1,0%,10µM*,-15%[46.1 µM],-6%
COc1ccc(O)c(-c2c(-c3ccc(Cl)cc3)n[nH]c2C)c1,0%,?,-11%[46.1 µM],-18%
CCn1c(-c2cccc(Br)c2)n[nH]c1=S,-1%,10µM*,1%[46.1 µM],7.1µM*
c1coc(-c2nn3c(Cn4nnc5ccccc54)nnc3s2)c1,0%,-25%,-2%[46.1 µM],7%
CCN(CC(=O)Nc1ccc(C(=O)Nc2ccc(OC)cc2)cc1)Cc1nc2ccccc2c(=O)[nH]1,-1%,3.2µM*,21%,?
CCCn1c(=S)[nH]c2sc3c(c2c1=O)CCCC3,0%,0.28µM*,nt,0.89µM*
COC(=O)/C=C/c1ccc(C(=O)NCC(=O)N[C@@H](CCC(=O)OC)C(=O)N[C@@H](CC(C)C)C(N)=O)cc1,nt,31%,nt,12%
SMILES,B2AR arrestin,RORgamma inh,NPSR antagonist,Gal4-VP16 FLuc
FC(F)(F)c1cnc(C(c2ccccn2)c2ncn[nH]2)c(Cl)c1 (stereo not given),0%,11µM*,6%,-24%
Cc1cccc(-n2c(C)nc3c(cnn3-c3ccc(F)cc3)c2=O)c1,-1%,-39%,-14%[46.1 µM],7.1µM*
Cc1sc2nc(SCC(=O)NCc3ccco3)n(CCc3ccccc3)c(=O)c2c1C,0%,13µM*,-19%[46.1 µM],?
CC(C)(C)c1ccc(S(=O)(=O)N2CCN(CCC#N)CC2)cc1,-1%,?,-13%[46.1 µM],1%
COc1cccc(N2CCN(C(=S)Nc3ccc(C)cc3C)CC2)c1,-2%,5.6µM*,nt,-17%
N#Cc1ccc2c(c1)C[C@]1(CCCCN3C(=O)c4ccccc4C3=O)Oc3cc(-c4ccccc4)oc(=O)c3[C@H]2O1,0%[9.22 µM],2%[10 µM],nt,-8%[10 µM]
CCC1=NN(C(=O)Cc2ccc(OC)c(OC)c2)C(O)(C(F)(F)F)C1 (stereo not given),0%,16µM*,15%,?
COc1ccc(NC(=S)NCCCN2CCCC2)cc1,0%,13%,9%,6%
COc1cc(/C(C)=N/N2CCN(c3ccccc3OC)CC2)ccc1O,-1%,-10%,nt,14%
CN1CCN(c2ncc3nc(-c4cc(F)cc(F)c4)c(=O)n(CCC#N)c3n2)CC1,nt,-7%,nt,3%
CCCCNC(=S)NNC(=O)c1ccc(Br)o1,-1%,0.79µM*,10%,-25%
N=C1Sc2ccccc2C2=NCCCN12,nt,nt,-9%[46.1 µM],nt
CCOC(=O)Cc1csc(NC(=S)NC(=O)c2cc(OC)c(OC)c(OC)c2)n1,0%,?,2%,4%
COc1cccc(/C=N/NC(=O)C(=O)NCc2ccco2)c1O,0%,4µM*,-5%[46.1 µM],6.3µM*
CC(=O)/C=C\c1ccccc1OC(=O)c1cc2ccccc2oc1=O,0%,-23%,nt,16%
CC(=O)Oc1ccc(N2C(=O)C3C(C2=O)C(C(=O)c2ccc(Cl)cc2)N2CCCC32)cc1 (stereo not given),11%,-8%,-41%,14µM*
C=COCCNC(=S)Nc1cccc(Cl)c1,0%,6.3µM*,-5%,?
CCOP(=O)(OCC)C(C#N)=C1SCN(c2ccc(Cl)cc2)CS1,0%,14µM*,-8%[46.1 µM],?
Oc1ccccc1CN1CCCC(N2CCN(c3cccc(C(F)(F)F)c3)CC2)C1 (stereo not given),0%,21%[1.91 µM],nt,-4%
O=C(Oc1ccc(Cl)c2cccnc12)c1cccnc1,5%,0.89µM*,nt,1µM*
CCn1c(SC(C)C(=O)O)nc2sc3c(c2c1=O)CCC3 (stereo not given),0%,5.6µM*,4%[46.1 µM],7.1µM*
CCOc1ccc(N)c(SSc2cc(OCC)ccc2N)c1,3%,7.9µM*,nt,6.3µM*
CO[C@@H]1COC(=O)CCC[C@@H](C)[C@H](OC)COC(=O)[C@H](Cc2ccccc2)NC(=O)C/C=C\[C@H]1C,nt,9%[10 µM],nt,-2%[10 µM]
CN(Cc1ccccc1)C(=O)CC(=O)N(C)Cc1ccccc1,0%,20%,nt,-5%
CC[C@H](C)[C@H](NC(=O)[C@H](Cc1ccc(O)cc1)NC(=O)[C@H](CCCNC(=N)N)NC(=O)[C@H](CCCNC(=N)N)NC(=O)[C@H](CC(C)C)NC(=O)[C@H](CCC(N)=O)NC(=O)[C@@H](NC(=O)[C@H](CCC(=O)O)NC(=O)[C@H](Cc1ccc(O)cc1)NC(=O)[C@H](CCC(N)=O)NC(=O)[C@H](C)NC(=O)[C@H](CCCNC(=N)N)NC(=O)[C@H](CCC(N)=O)NC(=O)[C@H](CCC(=O)O)NC(=O)[C@H](Cc1cnc[nH]1)NC(=O)[C@@H](NC(=O)[C@H](C)NC(=O)[C@H](Cc1ccc(O)cc1)NC(=O)[C@H](CC(=O)O)NC(=O)CNC(=O)[C@@H]1CCCN1C(=O)[C@H](Cc1ccc(O)cc1)NC(=O)[C@H](CCSC)NC(=O)[C@@H]1CCCN1C(=O)[C@H](CCC(=O)O)NC(=O)[C@H](CC(C)C)NC(=O)[C@@H]1CCCN1C(=O)[C@H](C)N)[C@@H](C)O)[C@@H](C)O)C(=O)N[C@@H](CC(N)=O)C(=O)N[C@H](C(=O)N[C@@H](CC(C)C)C(=O)N[C@H](C(=O)N[C@@H](CCCNC(=N)N)C(=O)N1CCC[C@H]1C(=O)N[C@@H](CCCNC(=N)N)C(=O)N[C@@H](Cc1ccc(O)cc1)C(N)=O)[C@@H](C)O)[C@@H](C)O,nt,6%,nt,6%
O=C(CC12CC3CC(CC(C3)C1)C2)N/N=C/c1ccc([N+](=O)[O-])o1,0%,10µM*,-41%,?
CC1CCCCC12NC(=O)N(CC(=O)OCC(=O)N(C)C1CCCCC1)C2=O (stereo not given),-1%,nt,nt,nt
O=C(O)CC(NC(=S)NCc1ccccc1)C(=O)O (stereo not given),0%,16µM*,8%[46.1 µM],11µM*
Cc1cccc([C@@H]2CN(C)CCc3c2cc(O)c(O)c3Cl)c1,nt,-28%,nt,-11%
COc1ccc(Cl)cc1C(=O)NC(=S)Nc1ccccc1N1CCOCC1,0%,nt,nt,nt
